POLI inh = inhibitors of human DNA polymerase iota; AID 588590; 390,000 compounds, 1% hits; Potency, µM (doses to about 115 µM), actives largely listed as inhibitors; Q9UNA4; Pol iota fluorescent replication assay, 10 min
Target sequence (Q9UNA4 whole entry, looked up): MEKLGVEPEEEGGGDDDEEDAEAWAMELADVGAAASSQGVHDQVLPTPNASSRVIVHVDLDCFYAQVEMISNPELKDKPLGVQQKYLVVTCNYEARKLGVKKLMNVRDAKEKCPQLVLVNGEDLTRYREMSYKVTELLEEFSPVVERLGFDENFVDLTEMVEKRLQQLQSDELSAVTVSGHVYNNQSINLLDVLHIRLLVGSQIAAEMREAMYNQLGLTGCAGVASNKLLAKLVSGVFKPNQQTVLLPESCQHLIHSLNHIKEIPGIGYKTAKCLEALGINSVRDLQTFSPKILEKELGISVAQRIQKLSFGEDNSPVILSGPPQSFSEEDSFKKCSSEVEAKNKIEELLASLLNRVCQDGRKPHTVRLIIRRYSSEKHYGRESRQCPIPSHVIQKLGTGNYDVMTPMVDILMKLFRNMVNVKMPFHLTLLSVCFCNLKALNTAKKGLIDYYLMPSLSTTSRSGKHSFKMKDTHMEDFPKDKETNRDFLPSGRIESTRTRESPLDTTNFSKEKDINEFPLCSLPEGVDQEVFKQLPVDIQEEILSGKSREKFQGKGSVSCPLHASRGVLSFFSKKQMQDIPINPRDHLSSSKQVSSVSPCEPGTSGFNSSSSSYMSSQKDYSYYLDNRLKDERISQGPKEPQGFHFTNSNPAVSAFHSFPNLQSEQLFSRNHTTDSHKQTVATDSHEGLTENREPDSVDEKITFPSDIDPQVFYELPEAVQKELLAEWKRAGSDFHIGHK
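Pol iota at 10 nM preincubated 15 min with compounds at room temperature; reaction started with fluorescent substrate, 50 nM final. Fluorescence read kinetically at 0 and 10 min; buffer-only wells as negative control.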
ALOX12 inh = blocks human arachidonate 12S-lipoxygenase; P18054; purified 12hLO, xylenol orange hydroperoxide absorbance; Potency, µM (highest dose often 108 µM), actives largely listed as inhibitors; 580,000 compounds, 1.1% hits
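Purified human 12hLO (150 nM final) in 25 mM Hepes, 0.01% Triton X-100, pH 7.0 was preincubated 15 min at room temperature with compound. Then 40 uM arachidonic acid was added, 30 min. Hydroperoxide was read by Fe-XO absorbance ratio 573/405 nm.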
Pol eta inh-1 = DNA polymerase eta (human) inhibition; recombinant Pol eta, fluorescent DNA replication assay; AID 588591; Q9Y253; 390,000 compounds, 1.2% hits; Potency, µM (doses to about 114 µM), hits mostly inhibitors
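Pol eta at 10 nM preincubated with compounds 15 min at room temperature; reaction started with fluorescent substrate (50 nM final) and read kinetically at 0 and 10 min.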
Pol kappa inh-1 = DNA polymerase kappa (human) inhibition; Q9UBT6; purified Pol kappa, fluorescent DNA synthesis assay, 10 min; Potency, µM (top dose mostly 107 µM), actives largely listed as inhibitors; 400,000 compounds, 0.53% hits
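First, compounds were pin-transferred onto 10 nM Pol kappa. After 15 min at room temperature, substrate was added to 50 nM final. Fluorescence was then measured kinetically at 0 and 10 min.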
Pol beta inh = blocks human DNA polymerase beta activity; 340,000 compounds, 1.3% hits; Pol beta primer extension/strand displacement, fluorescence kinetic; Potency, µM (series often up to 114 µM), most hits filed as inhibitors; P06746; AID 485314
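Pol beta (10 nM) was preincubated with compound for 15 min at room temperature. The reaction was then started with 50 nM substrate and read immediately and after a further 10 min at room temperature.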
PI5P4K alpha inh = PI5P4K alpha (human) kinase inhibition | PI5P4Kalpha enzyme, ADP-Glo luminescence, 60 min; stronger effect = lower value | max response, % | 330,000 compounds, 1.2% hits | AID 652105; active means max response of -50% or lower; inconclusive means between -30% and -50%; inactive means -30% or higher; further: value at the top dose of about 77 µM
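ADP-Glo luminescence end-point after a 60 min room-temperature kinase reaction. PI5P4Kalpha and substrate in HEPES pH 7.4 buffer with EGTA, 0.1% CHAPS and 5% DMSO; ATP at 5 microM final.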
PGK validate = blocks T. brucei phosphoglycerate kinase; shares compounds with Pol kappa inh-1; TbPGK coupled GAPDH assay, Kinase-Glo luminescence; Potency, µM (doses to about 57.5 µM), most hits filed as inhibitors; 500 compounds, 79% hits; further: nearly all actives have a fitted effect of over 65% in size
POLI cherry-pick = Inhibitors of human DNA polymerase iota, confirmation; 1,500 compounds, 77% hits; shares compounds with Pol kappa inh-1; Potency, µM, most hits filed as inhibitors; Pol iota primer extension, TAMRA/BHQ fluorescence; AID 720496
Pol kappa inh-2 = confirmation of human DNA polymerase kappa inhibitors; shares compounds with Pol eta inh-1; purified Pol-kappa, fluorescent strand-displacement substrate; Potency, µM, hits mostly inhibitors; 920 compounds, 76% hits
Pol eta inh-2 = confirmation of human DNA polymerase eta inhibitors | shares compounds with Pol eta inh-1 | Potency, µM, hits mostly inhibitors | Pol eta primer extension, TAMRA/BHQ fluorescence, 10 min | 2,600 compounds, 64% hits | AID 720502
A number is an active result; 0 = inactive; ? = inconclusive; - = no result given. Most compounds without a hit are left out; they make up all but 2.9% or so of the library. Unless noted, the call rests on the fitted dose curve; in most records, active means well fitted curve in the direction sought with a large enough effect; inconclusive means small, poorly fitted or top-dose-only effect, or another doubt; inactive means no such curve, though single readings can be large; an effect the other way counts as inactive or inconclusive.

SMILES	POLI inh	ALOX12 inh	Pol eta inh-1	Pol kappa inh-1	Pol beta inh	PI5P4K alpha inh	POLI cherry-pick	Pol eta inh-2	others
CC(C)CCC(C)NC(=O)c1nccnc1N (centres undefined)	-	0	-	-	-	-	-	-
COc1ccc(Oc2c(OC)cc(NCc3ccc(CN)cc3)c3ncccc23)cc1	-	0	3.16µM	-	-	0	7.52	15.1	Pol kappa inh-2=2.99
CCN(C(=O)CCC(=O)N1CCc2nc3cc(-c4ccc(OC)cc4)[nH]n3c(=O)c2C1)c1ccccc1	-	0	-	-	-	-	-	-
Oc1ccc(C=Nc2ccc(N3CCOCC3)cc2)c(O)c1	?	0	14µM	0	0	-60	?	?
Cc1cc(C)n2nc(C(=O)OCC(=O)c3cc(C)n(C)c3C)nc2n1	?	0	14µM	?	32µM	?	?	85
Cc1ccc(NC(=O)CN2C(=O)S/C(=C/c3ccc(O)c([N+](=O)[O-])c3)C2=O)cc1C	20µM	0	44.7µM	50.1µM	89.1µM	-57.6	33.6	?	Pol kappa inh-2=59.7
O=[N+]([O-])c1cc(/C=N/n2c(-c3cccnc3)n[nH]c2=S)ccc1Cl	?	?	20µM	?	5.6µM	?	17	43
COc1cccc2c(SCC(=O)N/N=C/c3ccc(O)c(O)c3)cc(C)nc12	11µM	0	7.9µM	13µM	2µM	0	30	19
Cc1nn(C)c2c1c(-c1ccccc1)cc(=O)n2CC(=O)NC(C)c1ccccc1 (centres undefined)	?	44.7µM	25.1µM	?	14.1µM	-	33.6	26.9	Pol kappa inh-2=16.8
Cc1csc(NC(=O)/C=C/c2ccco2)n1	0	0	0	0	0	0	-	-
CCCCCCCCCCCCCCCCCCNc1ccn(C2OC(COP(=O)(O)OCC3OC(n4cc(F)c(=O)[nH]c4=O)CC3O)C(O)C2O)c(=O)n1 (centres undefined)	18µM	?	14µM	45µM	-	-69	42	43	Pol kappa inh-2=27
O=C1/C(=C\c2cc([N+](=O)[O-])ccc2O)SC(=S)N1Cc1ccc(Cl)cc1	?	0	?	0	3.16µM	?	33.6	23.9
COc1cc(/C=C(\C#N)C(=O)c2ccc(O)c(O)c2)cc(I)c1O	0.891µM	?	0.891µM	0.423µM	0.597µM	-84.9	6.7	5.36	PGK validate=3.66µM;Pol kappa inh-2=2.38
COc1ccc2nc(C)cc(SCC(=O)N/N=C/c3ccc(O)c(O)c3)c2c1	16µM	?	4.5µM	28µM	2.2µM	0	?	24
CCOc1cc(/C=N/NC(=O)c2ccc(-c3csc(Nc4ccc(C)cc4)n3)cc2)ccc1OCC(=O)O	8.91µM	?	17.8µM	31.6µM	5.01µM	?	29.9	75.7	PGK validate=11.6µM;Pol kappa inh-2=18.9
Cc1cc(C)n(-c2ccc(=O)n(CC(=O)Nc3ccccc3)n2)n1	-	0	-	-	-	-	-	-
O=C1/C(=C/c2ccc3ccccc3c2)CCc2ccccc21	-	0	-	-	-	-	-	-
COc1ccc(NC(=O)c2cc3ccccc3cc2OC)cc1	?	0	0	?	0	0	-	-
O=C(CSc1nc2ccccc2o1)N/N=C/c1ccc(O)c(O)c1	2.5µM	?	3.5µM	7.1µM	?	-89	17	12	PGK validate=3.3µM;Pol kappa inh-2=8.4
CN(c1ccccc1)c1ccc(/C=C(\CCC(=O)O)c2nc3ccccc3s2)cc1[N+](=O)[O-]	22µM	?	8.9µM	?	8.9µM	?	27	67
COc1ccc(C(=O)N2C(=S)NC(=O)/C2=C\c2ccc(C)cc2)cc1	?	?	?	?	50.1µM	0	75.2	?
Cc1ccc2c(c1)C1C=CCC1C(C(=O)NCCCN1CCOCC1)N2 (centres undefined)	0	0	0	0	-	0	-	-
COc1cccc(Nc2nc(-c3cccnc3)cs2)c1	0	0	0	0	0	0	-	-
CNc1c2cccc(C)c2nc2c(C(=O)NCCN(C)C)cccc12	11µM	?	3.5µM	8.9µM	-	0	3	38
N#Cc1ccc(OCC(=O)Nc2cccc(S(=O)(=O)NC3=NCCCCC3)c2)cc1	79µM	0	?	0	-	?	67	?
SMILES	POLI inh	ALOX12 inh	Pol eta inh-1	Pol kappa inh-1	Pol beta inh	PI5P4K alpha inh	POLI cherry-pick	Pol eta inh-2	others
CCCCCCC(=O)Nc1ccc(C)cc1C	-	0	-	-	-	-	-	-
Cc1cc(C)cc(S(=O)(=O)N2CCC(C(=O)NCCc3csc(C)n3)CC2)c1	-	0	-	-	-	-	-	-
Cc1ccc(S(=O)(=O)OCC(=O)Nc2ccc(C(=O)O)c(O)c2)cc1	20µM	?	3.2µM	25µM	-	0	19	19	Pol kappa inh-2=3.4
COc1ccc(-c2nn(C)c3sc(C(=O)Nc4cc(OC)c(OC)c(OC)c4)cc23)cc1OC	22µM	0	40µM	50µM	45µM	-	38	60
O=c1c(O)cccc2cc(O)c(O)c(O)c12	?	13µM	0	0.89µM	0.16µM	-83	27	19	PGK validate=0.26µM;Pol kappa inh-2=24
O=C1C=C(O)c2[nH]c(=O)ccc2C1=O	17.8µM	0	17.8µM	?	-	-57.4	53.2	47.8	Pol kappa inh-2=23.8
Cc1noc(C)c1S(=O)(=O)Nc1c(NCc2ccccc2)c2ccccc2oc1=O	-	0	-	-	-	-	-	-
O=C(CCc1cccs1)Nc1ccc(N2CCOCC2)cc1	-	0	-	-	-	-	-	-
COc1ccccc1-c1nc2s/c(=C\c3cccs3)c(=O)n2n1	?	0	0	0	?	0	-	-
C[C@]1(CO)[C@H]2Cc3sc(NC(=O)c4c(F)cccc4F)nc3[C@@H](CC(=O)NC3CCCC3)[C@]2(C)CC[C@H]1O	-	0	-	-	-	-	-	-
O=C1C(=C(I)I)c2ccccc2-c2ccccc21	?	5.6µM	22µM	0	-	0	21	24
O=C(O)CSc1nc2ccc(NC(=O)COc3ccc(Cl)cc3)cc2s1	79µM	0	11µM	?	25µM	-	67	30
COc1ccc(C(=O)Nc2nc(-c3nnn(-c4ccccc4Br)c3C)ns2)cc1	-	0	-	-	-	-	-	-
CCCCCc1ccc(-c2ccc(/C=C/C#N)cc2)nc1	-	0	-	-	-	-	-	-
O=C(O)CSc1cc(NS(=O)(=O)c2ccc(Br)cc2)c2ccccc2c1O	7.1µM	?	35µM	89µM	89µM	?	?	?	Pol kappa inh-2=?
C=CCNC(=O)c1nc(-c2ccc3cc[nH]c3c2)no1	-	0	-	-	-	-	-	-
CC(=O)c1ccc(NC(=O)CSc2nnc3c(n2)[nH]c2ccccc23)cc1	0	0	44.7µM	0	8.91µM	-	?	?	Pol kappa inh-2=47.4
